Assay outcomes: PubChem BioAssay, several laboratories
A selection: hits, their analogues and other compounds. The true share with any hit is near 4.5%.
Gli-Sufu block: antagonists of Gli-Sufu signaling | Sufu-KO-LIGHT fibroblasts, Gli luciferase reporter luminescence | inhibition, % at 5 µM | actives 0.74% (n = 340,000) | AID 588413;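 active means inhibition above about 55%, limit read from the data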;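 further: 0% = DMSO-treated cells and 100% = wells with medium but no cells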
Jurkat NFkB inh: inhibitors of the PMA/ionomycin-induced NF-kB reporter in Jurkat cells | PMA/ionomycin-induced NF-kB luciferase reporter, luminescence | inhibition, % at 4 µM | actives 0.53% (n = 330,000) | AID 435003; in the data active means inhibition above about 50%
Mdm2-MdmX inh: human Mdm2/MdmX binding inhibition | O15151+Q00987 | SaOS-2 split-luciferase Mdm2/MdmX complementation, luminescence | inhibition, % at 8 µM | actives 3% (n = 330,000);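 active means inhibition of at least 50% at 8 µM in the primary screen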
Target sequence (O15151 whole entry, looked up): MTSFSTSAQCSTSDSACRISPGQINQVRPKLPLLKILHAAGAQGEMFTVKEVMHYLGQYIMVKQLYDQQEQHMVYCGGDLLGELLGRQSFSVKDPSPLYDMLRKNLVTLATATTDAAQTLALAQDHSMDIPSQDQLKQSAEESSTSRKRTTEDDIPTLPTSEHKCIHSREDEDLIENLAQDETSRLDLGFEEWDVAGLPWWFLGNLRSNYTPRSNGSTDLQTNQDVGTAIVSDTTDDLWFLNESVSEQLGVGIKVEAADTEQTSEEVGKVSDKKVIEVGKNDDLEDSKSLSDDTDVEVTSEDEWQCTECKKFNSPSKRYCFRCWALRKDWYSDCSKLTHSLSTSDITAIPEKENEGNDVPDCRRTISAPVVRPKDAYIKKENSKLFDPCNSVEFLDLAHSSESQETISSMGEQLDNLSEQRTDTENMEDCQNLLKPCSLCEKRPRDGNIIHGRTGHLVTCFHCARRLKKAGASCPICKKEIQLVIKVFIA
Target sequence (Q00987 whole entry, looked up): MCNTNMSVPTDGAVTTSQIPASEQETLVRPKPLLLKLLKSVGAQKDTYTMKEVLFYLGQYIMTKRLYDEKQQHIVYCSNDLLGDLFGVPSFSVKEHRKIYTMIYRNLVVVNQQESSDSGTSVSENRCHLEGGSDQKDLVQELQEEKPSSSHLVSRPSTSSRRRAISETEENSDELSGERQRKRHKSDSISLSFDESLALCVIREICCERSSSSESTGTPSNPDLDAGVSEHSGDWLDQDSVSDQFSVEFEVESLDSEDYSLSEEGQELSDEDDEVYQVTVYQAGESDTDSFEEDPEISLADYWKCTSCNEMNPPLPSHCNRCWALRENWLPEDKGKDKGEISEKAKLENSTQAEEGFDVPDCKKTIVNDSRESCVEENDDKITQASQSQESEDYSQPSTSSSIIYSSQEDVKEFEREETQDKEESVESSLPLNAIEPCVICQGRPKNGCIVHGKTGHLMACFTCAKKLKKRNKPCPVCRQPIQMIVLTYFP
697 NFkB inh: lowers PMA/ionomycin-induced NF-kB signal in 697 B cells; 697 B-cell NF-kB luciferase reporter, 16 h; inhibition, % at 4 µM; actives 0.33% (n = 330,000); in the data active means inhibition above about 35%
CSC inhib: blocks cancer stem cells; AID 2717; cancer stem cell-like cells viability, luminescence; inhibition, % at 7.5 µM; actives 1.1% (n = 300,000); in the data active means inhibition above about 75%; inconclusive means no clear call, values can overlap the other calls; tested in HMLE shEcad cells
aSyn UTR inh: 5' untranslated region of α-synuclein, MLPCN primary screen; alpha-synuclein 5'UTR reporter, inhibitor activity; inhibition, % (tested at 7.5 µM); actives 0.82% (n = 300,000); in the data active means inhibition above about 60%; inconclusive means no clear call, values can overlap the other calls;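 further: H4 neuroglioblastoma cells stably carrying SNCA 5'UTR luciferase fusion; 0% = DMSO wells and 100% = positive control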
Mdm2 MdmX conf: human Mdm2/MdmX binding inhibition, confirmed; shares compounds with Mdm2-MdmX inh; luminescent assay; inhibition, % at 8 µM; actives 55% (n = 10,000); AID 489028; in the data active means inhibition above about 40%
FLuc counter: inhibits full-length luciferase, flagging false Mdm2/MdmX hits | AID 504607 | actives 77% (n = 6,200) | inhibition, % at 8 µM | shares compounds with Mdm2-MdmX inh | SaOS-2 full-length luciferase counterscreen, luminescence;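 active means mean inhibition at 8 µM reaching about 37%, which flags the compound as non-specific, limit read from the data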;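 further: p53-null SaOS-2 cells with luciferase driven by a doxycycline-inducible promoter; compound on cells about two nights before reading with doxycycline added after day one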
An asterisk follows results filed as active; ? = inconclusive; . = no result shown.

SMILES	Gli-Sufu block	Jurkat NFkB inh	Mdm2-MdmX inh	697 NFkB inh	CSC inhib	aSyn UTR inh	Mdm2 MdmX conf	FLuc counter
CCOc1cc(NC(=O)CCl)c(OCC)cc1NC(=O)CCl	2.1	2.6	95.5*	-26.4	-2.8	-30.0	80.5*	60.4*
Cc1cccc(OCCCN2C(=O)C(=O)c3cc(C)ccc32)c1	0.7	2.8	58.8*	-8.3	18.3	-19.7	69.2*	65.5*
O=C(Oc1c(-c2ccccc2)c(=O)n2c3c(cccc13)CC2)c1ccc(Cl)cc1	3.3	12.8	46.4	15.8	16.3	-2.5	.	.
O=C(Nc1ccc(Cl)cc1)c1nc[nH]c1C(=O)NCCCCNC(=O)c1[nH]cnc1C(=O)Nc1ccc(Cl)cc1	0.1	-7.5	99.3*	31.3	67.6	.	73.2*	69.4*
Cc1ccc(NC(=O)c2ccc(C(C)(C)C)cc2)cc1[N+](=O)[O-]	-91.8	-110.5	-52.6	-107.9	33.5	-159.5	.	.
Cc1cc(OCC(=O)N2CCN(c3ccccc3)CC2)c2c(C)c(C)c(=O)oc2c1	40.1	8.1	64.1*	-7.5	-8.5	11.3	66.5*	86.7*
COc1ccc(C2C3=C(Nc4ncnn42)c2ccccc2CC3)cc1OC (stereo not drawn)	.	20.4	36.6	0.8	16.0	0.9	.	.
COc1ccc2c(c1)C(=O)C(=O)N2CC1COc2ccccc2O1 (stereo not drawn)	43.9	10.4	54.2*	0.2	22.8	-23.1	24.9	.
COc1cc(OC)c(NC(=O)Cn2cnc3sc(C)c(S(=O)(=O)N4CCOCC4)c3c2=O)cc1Cl	17.5	24.2	11.9	17.0	-8.1	18.1	.	.
COc1ccc(OC)c(S(=O)(=O)NCC(c2cccs2)N2CCc3ccccc3C2)c1 (stereo not drawn)	3.1	-0.4	-0.5	4.7	8.0	-5.7	.	.
NC(=O)c1ccsc1NC(=O)COC(=O)c1cc(Cl)ccc1O	2.9	2.6	16.5	-3.8	-8.5	-25.2	.	.
COc1ccc([C@H]2CC(=O)C=C(c3ccc(Cl)c(Cl)c3)C2)cc1	0.3	19.9	0.1	1.2	21.1	.	.	.
Cc1ccc(NC(=O)c2ccccc2NS(=O)(=O)c2ccc(Cl)s2)cc1	42.6	6.6	89.6*	-40.4	51.4	15.9	81.0*	28.9
O=C(CCN1CCN(c2ccccc2)CC1)N/N=C/c1ccccc1O	4.6	13.3	59.6*	-0.8	38.5	70.6*	56.1*	56.5*
CN(C)CCCN(C(=O)c1ccc(C(=O)c2ccccc2)cc1)c1nc2cc3c(cc2s1)OCO3	42.1	-6.9	74.7*	-55.9	16.9	?	48.2*	31.7
COc1ccc(-c2cc(C(F)(F)F)nc(S(=O)(=O)CCCC(=O)Nc3cccc(O)c3)n2)cc1OC	-0.1	4.3	73.1*	-20.6	.	-16.4	35.5	.
COc1ccc(OC)c(NC(=O)CSc2nc3n[nH]c(C)c3c(=N)n2-c2cccc(Cl)c2C)c1	27.7	4.8	49.3	-5.6	21.4	30.3	.	.
O=[N+]([O-])c1ccc(Sc2ccccn2)nc1	3.2	2.1	-12.6	9.5	-8.4	-46.6	.	.
COc1ccc(C)cc1Nc1n[n+](-c2ccccc2)c(-c2c(OC)ccc3ccccc23)s1	33.0	15.8	91.6*	-8.8	86.8*	.	62.3*	29.0
Fc1ccc(-[n+]2nc(Nc3ccccc3)sc2-c2c3ccccc3cc3ccccc23)cc1	13.1	9.6	100.3*	-12.7	103.1*	2.6	90.0*	42.2*
CCOc1ccc(CN(C)CC(O)COC(c2ccc(OC)cc2)c2ccc(OC)cc2)cc1 (stereo not drawn)	15.8	15.0	59.4*	6.9	-3.5	22.8	28.9	.
CCN(CC)C(=O)Cn1nnc(-c2ccc(S(C)(=O)=O)cc2)n1	-8.5	6.9	18.4	9.5	-15.9	10.7	.	.
O=c1c2ccccc2oc2cc(C#CC3(O)CCCCC3)ccc12	36.4	-85.1	87.0*	-159.8	18.9	77.3*	76.3*	98.2*
Cc1ccc(Oc2ccc(Cl)cc2N)cc1	-32.5	-33.0	-38.2	-39.2	3.0	-85.3	.	.
N#Cc1ccc(C23CC4(C2)[C@H](CN(P(=O)(c2ccccc2)c2ccccc2)[C@@H]4c2ccccc2)C3c2ccc(Cl)nc2)cc1 (stereo partly drawn)	9.9	27.3	56.1*	21.6	44.3	29.6	24.6	53.7*
SMILES	Gli-Sufu block	Jurkat NFkB inh	Mdm2-MdmX inh	697 NFkB inh	CSC inhib	aSyn UTR inh	Mdm2 MdmX conf	FLuc counter
Cc1nc(NC(=O)/C=C/c2ccccc2)sc1C(=O)Nc1ccc(Cl)cc1	16.5	9.6	50.5*	18.3	-10.7	15.3	39.6	53.4*
NC(=O)c1sc2nc3c(cc2c1N)CCC3	-21.5	-25.5	21.8	-20.2	2.7	-53.1	.	.
CC(C)C[C@@H](CO)N(Cc1ccccc1)S(=O)(=O)N(Cc1ccccc1)[C@H](CO)CC(C)C	3.9	5.9	81.3*	5.4	124.9*	.	18.8	.
CCOc1ccccc1CN1CCN(Cc2[nH]c3ccccc3c2C)CC1CCO (stereo not drawn)	15.0	10.0	10.2	11.1	18.3	-16.2	.	.
CCCCC(=O)Nc1c2c(nn1-c1ccc(C)cc1)CS(=O)(=O)C2	10.3	-8.2	18.6	8.8	-16.1	-4.1	.	.
CCOc1cccc(/C=N/NC(=S)Nc2ccccc2[N+](=O)[O-])c1O	53.8	26.8	84.6*	-118.2	40.1	-50.3	83.3*	48.8*
Cc1cccc(C(=O)Nc2ccc(C(=O)/C=C/c3cccnc3)cc2)c1	8.8	.	.	.	51.9	-98.3	.	.
CCOC(=O)c1c(NC(=O)COc2ccccc2F)sc2c1CC(C)(C)NC2(C)C	21.3	-9.3	83.5*	-10.9	45.0	20.5	71.8*	63.3*
COc1ccc(-c2csc(NC(C)c3nc4cc(Cl)c(Cl)cc4n3CCCO)n2)cc1 (stereo not drawn)	24.3	13.0	59.2*	-2.8	-5.6	12.0	30.1	.
CCCCCCCCCCOC(=O)Cn1c(COc2cccc(C)c2)[n+](C)c2ccccc21	.	35.1	85.8*	5.9	169.1*	64.8*	70.6*	24.9
CCN(CC)CCN(C(=O)c1cc2ccccc2cc1OC)c1nc2ccc(OC)cc2s1	-13.4	5.5	51.3*	4.9	33.6	16.2	25.2	.
Oc1c(C(c2ccc(Cl)cc2)N2CCCC2)cc(Cl)c2cccnc12 (stereo not drawn)	21.3	0.5	80.0*	-22.7	99.3*	33.1	72.5*	32.9
COC(=O)C1=C(C(=O)OC)[C@@H]2N(C)c3ccccc3[C@@]23C[C@@H](C(=O)OC)N(C(=O)c2cccs2)C3=N1	-8.2	16.1	24.1	6.1	0.3	-1.7	.	.
CN(C)C(CNc1ncccn1)c1ccccc1 (stereo not drawn)	-21.6	2.7	16.4	-16.3	9.2	20.1	.	.
CN(C)CCCN(C(=O)c1ccc(S(=O)(=O)N2CCCCC2)cc1)c1nc2cc3c(cc2s1)OCO3	38.2	-7.5	10.3	-60.1	7.4	-12.0	.	.
